High-throughput results (PubChem)
VACV Venus inh: vaccinia inhibition (Venus reporter). Potency, µM (top dose mostly 36.5 µM), inactives show at the highest dose activity change, negative = inhibition, usual class: inhibitors. 330,000 compounds, 0.46% hits. Vaccinia virus Venus reporter expression, fluorescence. AID 720580; calls by dose curve; tested in A549 cells; note: potency is the fitted concentration of half-maximal effect; nearly all actives have a fitted effect of over 30% in size
VACV mCherry inh: inhibitors of vaccinia virus infection (mCherry reporter signal) | Vaccinia virus mCherry reporter infection, fluorescence | Potency, µM (top dose mostly 36.5 µM), for inactives: at the top dose activity change, negative = inhibition, hits mostly inhibitors | 310,000 compounds, 0.63% hits | AID 720579; calls by dose curve; tested in A549 cells; note: potency is the fitted concentration of half-maximal effect; nearly all actives have a fitted effect of over 35% in size
HCMV antiviral: human cytomegalovirus inhibition; HFF cells, HCMV-luciferase reporter, 72 h; active compounds read low; activity change, negative = inhibition, % at 57.5 µM; 410,000 compounds, 4.5% hits; AID 1259415; in the data active = activity change below about -60%; inconclusive = no clear call, values can overlap the other calls; inactive = above about -39%
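Cell-based, HFFs, 1000 cells/well, 16 h 37C; cpds in DMSO + HCMV-luc, MOI 1 PFU/cell; 72 h 37C; OneGlo luminescence after 5 min RT; norm. to buffer vs Salinomycin 10uM.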
HCV inh: HCV inhibition. Huh7.5.1 HCVcc-Cre infection, luciferase reporter, 44 h. Potency, µM (doses to about 41.8 µM), for the others: at the top dose activity change, negative = inhibition, hits mostly inhibitors. 340,000 compounds, 3.4% hits; active = well fitted inhibition curve with a large enough effect; inconclusive = small, poorly fitted or top-dose-only effect, or another doubt; inactive = no such curve, though single readings can be large or run the other way; note: potency is the fitted concentration of half-maximal effect
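1,000 cells/well; 4 h culture; + compound; + HCVcc-Cre (~0.5 moi); 44 h; luciferase substrate, RT 15 min; read 15 sec.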
LASV entry inh: inhibitors of Lassa virus binding or cell entry; Lassa virus pseudotype entry inhibition, cell reporter; Potency, µM (titrated, usually from 37.9 µM), for the others: at the top dose activity change, negative = inhibition, most hits filed as inhibitors; 300,000 compounds, 1.2% hits; AID 540256; calls by dose curve; tested in HEK293 cells; note: potency is the fitted concentration of half-maximal effect; nearly all actives have a fitted effect of over 50% in size
MARV entry inh: blocks Marburg virus binding to or entry into cells; Marburg virus pseudotyped entry inhibition, cell reporter; Potency, µM (top dose mostly 37.8 µM), for inactives: at the highest dose activity change, negative = inhibition, most hits filed as inhibitors; 300,000 compounds, 1.8% hits; calls by dose curve; tested in HEK293 cells; note: potency is the fitted concentration of half-maximal effect
Starred values were filed as active, the others as inactive; i = inactive; ? = inconclusive; · = no result given; ! = not confirmed by another sample; [ ] = another dose, or the depositor's remark. Compounds with a hit are over-represented: about 7.8% of the library has one in this group of screens. % is set by controls: 0 for no effect and ±100 for the full control effect.

SMILES	VACV Venus inh	VACV mCherry inh	HCMV antiviral	HCV inh	LASV entry inh	MARV entry inh
Cc1onc(-c2ccccc2)c1C(=O)NC(=S)NNC(=O)c1ccccc1O	?	?	-70*	?	?	3.2µM*
CSc1ccc(CN(C)C(=O)C(Cc2ccccc2)NC(=O)c2ccccc2)cc1 (stereo unspecified)	-20%	-12%	-67*	·	?	?
Cc1ccc(N=Nc2c(N)n[nH]c2N)cc1	?	?	46	-2%	-6%[46.1 µM]	16%[46.1 µM]
Cc1ccc(-n2ncc(C(=O)NCCN3CCCC3)c2C2CCN(C(=O)OC(C)(C)C)CC2)cc1	-21%	i	0	·	-23%[46.1 µM]	·
O=C(Nc1ccc(Cl)c(S(=O)(=O)Nc2ccccc2Cl)c1)c1cccs1	-14%	-16%	-17	-7%	?	-31%
Cc1ccc(-n2c(=O)[nH]c3ncccc3c2=O)cc1	-3%	i	-25	13%	·	·
Cn1c(/C=N/c2nc3ccccc3[nH]2)nc2ccccc21	-10%	-11%	-104*	19%	-17%	-9%
CCOc1ccc(-c2cc(C(=O)NCCCN3CCN(CC)CC3)c3ccccc3n2)cc1	·	·	57	8.9µM*	-2%	?
Cc1ccc(-c2ccc(/C=N\NC(=O)c3cc4c(ccc5ccccc54)o3)o2)cc1[N+](=O)[O-]	9%	·	-95*	?	?	-8%
Cc1ccc(Sc2ccc(N3CCCC(C(=O)Nc4ccc(Br)cc4)C3)nn2)cc1 (stereo unspecified)	-25%	-25%	-24	·	1.1µM*	-20%[46.1 µM]
Cn1c2nc(=O)n(-c3ccccc3)c(=O)c-2nc2c1CCCC2	-1%	i	·	·	·	·
Cc1cccc(C(=O)OCc2cc(=O)n3ccsc3n2)c1	-12%	-10%	12	·	25%[46.1 µM]	·
O=C(Nc1ncc(Cc2ccccc2)s1)c1cccs1	?	·	69	?	?	?
CCOC1=C2[C@@H](CN(S(=O)(=O)c3ccccc3C)[C@H]2c2ccc(Cl)cc2)[C@H]2C(=O)N(c3ccccc3)C(=O)[C@H]2C1	-15%	i	-25	·	·	·
Cc1cn(C)c(CC(=O)N2CCN(c3ccccc3F)CC2)c1C(=O)O	-8%	-10%	0	·	4%[46.1 µM]	·
CCOC(=O)c1ccc(Nc2c(-c3ccc(OC)cc3)nc3nc[nH]n23)cc1	-2%	-5%	52	·	?	·
CC1CC(N(C(=O)c2ccc(Cl)cc2)c2ccccc2)c2ccccc2N1C(=O)c1ccco1 (stereo unspecified)	?	·	-27	10µM*	20µM*	?
O=C1c2ccccc2C(=O)c2c1oc(C(F)(F)F)c2C(=O)c1ccccc1	3.2µM*	4.5µM*	-98*	22µM*	?	?
COc1ccc(Cn2c(SCC(=O)NCc3ccco3)nc3ccsc3c2=O)cc1	·	·	19	2.5µM*	-4%	?
Cc1ccsc1CN1CCc2nnc(CCNC(=O)c3ccc(F)cc3)n2CC1	-18%	i	·	·	·	·
Cc1ccccc1OCC(=O)Nc1ccc(N2CCN(C(=O)c3ccco3)CC2)cc1	?	?	-73*	?	?	?
COc1cccc(C2c3c(oc4cc(C)cc(C)c4c3=O)C(=O)N2CCc2ccc(OC)c(OC)c2)c1 (stereo unspecified)	17%	15%	8	·	0%[46.1 µM]	?
C/C(=N\NC(=O)c1c[nH]c2ccccc12)c1ccco1	0%	-12%	238	-5%	?	27%
OC(COC(c1ccc(F)cc1)c1ccc(F)cc1)CN1CCc2ccccc2C1 (stereo unspecified)	?	?	-61*	?	-22%	?
CCCCCCN1C[C@@H](O)[C@H](n2cc(COC(=O)c3ccccc3)nn2)C[C@@H]1c1ccc(OC)cc1	-19%	-14%	-101*	·	·	·
SMILES	VACV Venus inh	VACV mCherry inh	HCMV antiviral	HCV inh	LASV entry inh	MARV entry inh
CCCCCCCN(C(=O)CCl)c1cccc(C)c1	-10%	-18%	-86*	13µM*	8%	3%
Cc1cccc(N=Nc2ccc(O)c3ncccc23)c1	?	14µM*	-102*	5.6µM*	?	4.5µM*
O=C(c1ccccc1)c1ccc(CN2C(=O)c3ccccc3C2=O)o1	-3%	-12%	6	1%	2%	12%
Cc1noc(C)c1S(=O)(=O)N(CC(=O)Nc1ccc(C(F)(F)F)cc1)c1ccc(C(C)C)cc1	-14%	i	-8	·	10%[46.1 µM]	?
COc1cccc(CC2(CO)CCCN(Cc3c(C)cc(C)cc3-n3cccn3)C2)c1 (stereo unspecified)	-23%	-8%	-69*	?	·	·
CC(=O)Nc1cccc(-c2nnc(-c3ccccc3)o2)c1	-19%	i	113	6%	0%	?
Cc1c(-c2ccc(Cl)cc2)c(=O)oc2c(CN3CCOCC3)c(O)ccc12	-11%[7.34 µM]	-4%[7.34 µM]	?	·	-9%[46.1 µM]	·
COc1ccc(CN(Cc2ccccc2)C(=O)CN2CCN(C)CC2)cc1COc1ccc(NC(C)=O)cc1	-19%	-3%	·	·	·	·
CCOC(=O)/C(=C\c1ccc(Cl)cc1)c1nc2sc(C)c(C)c2c(=O)[nH]1	?	?	-75*	?	?	?
c1cc2c(cc1Nc1nc(-c3ccc4c(c3)OCO4)cs1)OCCO2	·	·	17	-20%	?	14%
COc1ccc(N2CCN(C(=O)c3ccc(CNS(=O)(=O)c4cccc(OC)c4)cc3)CC2)cc1	-22%	?	-38	3.5µM*	?	-19%[46.1 µM]
COc1ccc2c(c1)c1c(c(=O)n(Cc3ccccc3)c(=O)n1Cc1cccc(Cl)c1)n2C	-10%	-19%	-18	·	?	·
CC(=O)C1=C(C)N(Cc2ccccc2)C(=O)N[C@H]1c1cccc(C(F)(F)F)c1	-28%	?	-69*	?	-15%	12%[14.2 µM]
CCCn1c2c(c(O)c(C(=O)Nc3ccc(OC)cc3)c1=O)CCCC2	8%	·	-11	11µM*	-1%	-5%
CCOC(=O)c1sc(NC(=O)c2ccco2)c(C#N)c1C	-5%	-12%	-2	32%	0%	-2%
CCc1cccc(NC(=O)C2Cc3ccccc3N2C(=O)c2ccccc2)c1 (stereo unspecified)	-4%	-4%	-4	·	1%[46.1 µM]	·
COc1ccccc1NS(=O)(=O)c1cccc(NC(=O)NC2CCCCC2)c1	?	-13%	-76*	?	?	?
C[C@@H]1CN([C@@H](C)CO)C(=O)Cc2cc(NC(=O)Nc3ccc(F)cc3)ccc2O[C@@H]1CN(C)Cc1ccc(Cl)c(Cl)c1	11µM*	?	8	?	·	·
Cc1c(F)cccc1NC(=O)CCCCCC1NC(=O)NC1C (stereo unspecified)	-7%	-11%	-71*	14%	17%	20%
O=c1[nH]c2cc3c(cc2cc1C(c1nnnn1Cc1ccccc1)N1CCCc2ccccc21)OCO3 (stereo unspecified)	·	·	-85*	16%	-13%	?
COC(=O)c1ccc(NC(=O)Nc2cccc(F)c2)cc1	-21%	-12%	-11	10µM*	?	?
